PubChem BioAssay (Tox21)
Values joined by “and” are separate entries in the source; they are usually repeats but may differ in a detail not shown here. Equal entries are not always repeated. Results filed as inconclusive are left out. A call without a number means that no potency is given here. More than one record can exist for a structure, and the calls need not agree. Active and inactive are the calls of the source. Unless noted, calls follow the shape of the dose curve; as a rule, active = well fitted curve in the direction sought with a large enough effect in the repeat runs; inconclusive = weak or mixed curves; inactive = no such curve, though single readings can be large; an effect the other way counts as inactive or inconclusive.

Columns and labels:
[1] = qHTS assay to identify small molecule agonists of the peroxisome proliferator-activated receptor delta (PPARd) signaling pathway - cell viability counter screen (AID 743211); also: nearly all actives have a fitted effect of over 55% in size; also: potency is read from the fitted curve at half-maximal effect
Procedure, shortened: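 Read-out: CellTiter-Glo luminescence, 30 min RT, measured in the same wells as the beta-lactamase reporter. Cells: GeneBLAzer PPAR delta UAS-bla HEK293H, 3000 cells/well, compound exposure 17 h at 37C.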

[2] = target: Peroxisome proliferator-activated receptor delta (Homo sapiens) (UniProt Q03181); assay: qHTS assay to identify small molecule agonists of the peroxisome proliferator-activated receptor delta (PPARd) signaling pathway (AID 743212; calls by dose curve)
Procedure, shortened: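 Beta-lactamase reporter read by fluorescence (LiveBLAzer B/G FRET, 2 h, room temperature). Test agents, in DMSO, incubated at 37 C with PPARd-bla HEK293H cells.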

[3] = qHTS assay to identify small molecule antagonists of the peroxisome proliferator-activated receptor delta (PPARd) signaling pathway - cell viability counter screen (AID 743213); also: nearly all actives have a fitted effect of over 50% in size; also: potency is read from the fitted curve at half-maximal effect
Procedure, shortened: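 HEK293H PPARd UAS-bla cells, 5 h pre-incubation, compound + L165041 300 nM final, 17 h 37 C; B/G FRET substrate 2 h RT; then CellTiter-Glo 30 min RT, luminescence.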

[4] = target: Peroxisome proliferator-activated receptor delta (Homo sapiens) (UniProt Q03181); assay: qHTS assay to identify small molecule antagonists of the peroxisome proliferator-activated receptor delta (PPARd) signaling pathway (AID 743215; active = well fitted inhibition curve with a large enough effect in the signal ratio in the repeat runs, not every such curve was filed as active; the % refers to the signal ratio;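 also: cells stimulated with agonist L165041 at 300 nM final during compound exposure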; also: potency is read from the fitted curve at half-maximal effect)
Procedure, shortened: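 Cells: HEK293H with a UAS-driven beta-lactamase reporter responsive to PPARd. Compounds were co-added with L165041 (300 nM, final) and incubated 17 h at 37 C before a 2 h room-temperature FRET substrate step and fluorescence reading.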

[5] = qHTS assay to identify small molecule agonists of the farnesoid-X-receptor (FXR) signaling pathway - cell viability counter screen (AID 743218); also: nearly all actives have a fitted effect of over 45% in size; also: potency is read from the fitted curve at half-maximal effect
Procedure, shortened: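 Cells were seeded, left 5 h at 37 C and 5% CO2, then dosed with compound in DMSO for 16 h. After the beta-lactamase FRET read, CellTiter-Glo was added and luminescence measured 30 min later.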

[6] = qHTS assay to identify small molecule antagonists of the farnesoid-X-receptor (FXR) signaling pathway - cell viability counter screen (AID 743221; active = well fitted cell-killing curve with a large enough effect in the repeat runs, not every such curve was filed as active; also: nearly all actives have a fitted effect of over 50% in size; also: potency is read from the fitted curve at half-maximal effect)
Procedure, shortened: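 HEK 293T FXR-bla cells, 5 h pre-incubation; compound + CDCA 50 uM final, 16 h, 37 C; beta-lactamase FRET read first, then CellTiter-Glo luminescence, 30 min RT.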

[7] = target: Vitamin D3 receptor (Homo sapiens) (UniProt P11473); assay: qHTS assay to identify small molecule antagonists of the vitamin D receptor (VDR) signaling pathway (AID 743223; active = well fitted inhibition curve with a large enough effect in the signal ratio in the repeat runs, not every such curve was filed as active; the % refers to the signal ratio; also: potency is read from the fitted curve at half-maximal effect)
Procedure, shortened: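 Beta-lactamase reporter read-out: FRET substrate fluorescence after 2 h at room temperature, following 16 h exposure of VDR-bla cells to test compound plus 3 nM (final) 1alpha,25-dihydroxyvitamin D3 agonist at 37C.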

[8] = qHTS assay to identify small molecule antagonists of the vitamin D receptor (VDR) signaling pathway - cell viability counter screen (AID 743225); also: nearly all actives have a fitted effect of over 50% in size; also: potency is read from the fitted curve at half-maximal effect
Procedure, shortened: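 Viability counter screen run in the same wells as the beta-lactamase reporter assay: HEK 293T VDR-UAS-bla cells, 16 h compound exposure at 37C with 3 nM (final) 1-alpha,25-dihydroxyvitamin D3. CellTiter-Glo luminescence, 30 min, room temperature.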

[9] = qHTS assay to identify small molecule agonists of the NFkB signaling pathway - cell viability counter screen (AID 1159515; calls by dose curve; also: nearly all actives have a fitted effect of over 55% in size; also: potency is read from the fitted curve at half-maximal effect)
Procedure, shortened: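 Cells are seeded (2,000 NFkB-bla ME-180 per well), rested overnight, and dosed with DMSO-dissolved compounds for 5 hr at 37 C. Viability is then read by CellTiter-Glo luminescence after 30 min at room temperature.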

[10] = qHTS assay to identify small molecule antagonists of the retinoid-related orphan receptor gamma (ROR-gamma) signaling pathway - cell viability counter screen (AID 1159520); also: nearly all actives have a fitted effect of over 50% in size; also: potency is read from the fitted curve at half-maximal effect
Procedure, shortened: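 Tet-on ROR gamma CHO cells (1,000/well) were plated 4 hr, given compounds in DMSO for 2 hr at 37 C, then induced with 1 uM final doxycycline for 16 hr. Viability was read as ATP by CellTiter-Glo luminescence after 30 min.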

[11] = qHTS assay to identify small molecule agonists of the AP-1 signaling pathway - cell viability counter screen (AID 1159525; calls by dose curve; also: nearly all actives have a fitted effect of over 55% in size; also: potency is read from the fitted curve at half-maximal effect)
Procedure, shortened: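 Each titration point was normalised to DMSO and tetra n-octyl ammonium bromide controls. The read was Cell Titer Glo luminescence after 30 min at RT, following 5 h compound exposure of ME-180 AP-1-bla cells at 37 °C.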

[12] = qHTS assay to identify small molecule agonists of the AP-1 signaling pathway (AID 1159526; calls by dose curve; also: potency is read from the fitted curve at half-maximal effect)
[13] = qHTS assay to identify small molecule agonists of the vitamin D receptor (VDR) signaling pathway - cell viability counter screen (AID 743224); also: nearly all actives have a fitted effect of over 50% in size; also: potency is read from the fitted curve at half-maximal effect
Procedure, shortened: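 Cells: VDR-bla, 2,000/well, settled 4 h. Treatment: compounds in DMSO, 16 h, 37C/5% CO2. Readout: CellTiter-Glo luminescence after 30 min RT.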

[14] = qHTS assay to identify small molecule agonists of the endoplasmic reticulum stress response signaling pathway - cell viability counter screen (AID 1159517; calls by dose curve; also: nearly all actives have a fitted effect of over 50% in size; also: potency is read from the fitted curve at half-maximal effect)
Procedure, shortened: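 Cytotoxicity of test compounds toward ESRE-bla HeLa cells was assessed after 5 hr exposure. The luminescent CellTiter-Glo signal was measured 30 min after reagent addition.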

[15] = target: Nuclear receptor ROR-gamma (Homo sapiens) (UniProt P51449); assay: qHTS assay to identify small molecule antagonists of the retinoid-related orphan receptor gamma (ROR-gamma) signaling pathway (AID 1159521; also: nearly all actives have a fitted effect of over 50% in size; also: potency is read from the fitted curve at half-maximal effect)
Procedure, shortened: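 Luminescence readout (ONE-Glo, 30 min RT) after 16 h doxycycline induction; loss of signal scored as antagonism. CHO cells with TET-inducible RORγ and RORE-LUC reporter; compounds added 2 h before 1 uM final doxycycline.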

[16] = target: Vitamin D3 receptor (Homo sapiens) (UniProt P11473); assay: qHTS assay to identify small molecule agonists of the vitamin D receptor (VDR) signaling pathway (AID 743222; calls by dose curve)
Procedure, shortened: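 Cells carrying a VDR-driven beta-lactamase reporter are seeded at 2,000 per well and rested 4 h. Compounds in DMSO are added for 16 h at 37C, and FRET substrate fluorescence is measured after 2 h at room temperature.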

[17] = target: Bile acid receptor (Homo sapiens) (UniProt Q96RI1); assay: qHTS assay to identify small molecule antagonists of the farnesoid-X-receptor (FXR) signaling pathway (AID 743217; active = well fitted inhibition curve with a large enough effect in the signal ratio in the repeat runs, not every such curve was filed as active; the % refers to the signal ratio)
Procedure, shortened: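 Cells carrying a UAS-driven beta-lactamase reporter (GeneBLAzer FXR-UAS-bla HEK 293T) were plated and rested 5 h at 37 °C. Compounds in DMSO were added alongside chenodeoxycholic acid agonist at 50 uM final and left 16 h at 37 °C before FRET substrate readout.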

[18] = target: Retinoic acid receptor RXR-alpha (Homo sapiens) (UniProt P19793); assay: qHTS assay to identify small molecule agonists of the RXR signaling pathway (AID 1159527; calls by dose curve; also: nearly all actives have a fitted effect of over 35% in size; also: potency is read from the fitted curve at half-maximal effect)
Procedure, shortened: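 Agonist mode; 9-cis retinoic acid positive control. HEK 293T UAS-bla reporter cells, 2% charcoal-stripped FBS, 16 hr compound exposure at 37 C/5% CO2. LiveBLAzer B/G FRET substrate 2 hr RT; ex 405, em 460/530 nm.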

[19] = target: Bile acid receptor (Homo sapiens) (UniProt Q96RI1); assay: qHTS assay to identify small molecule agonists of the farnesoid-X-receptor (FXR) signaling pathway (AID 743220; active = well fitted activation curve with a large enough effect in the signal ratio in the repeat runs, not every such curve was filed as active; the % refers to the signal ratio)
Procedure, shortened: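 FXR-UAS-bla HEK 293T cells carrying a UAS-driven beta-lactamase reporter were plated for 5 h at 37C/5% CO2, then exposed to DMSO-dissolved Tox21 10K compounds for 16 h at 37C. A LiveBLAzer B/G FRET substrate was loaded for 2 h at room temperature before fluorescence reading.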

Bile acid receptor (Homo sapiens), sequence (Q96RI1 whole entry, looked up): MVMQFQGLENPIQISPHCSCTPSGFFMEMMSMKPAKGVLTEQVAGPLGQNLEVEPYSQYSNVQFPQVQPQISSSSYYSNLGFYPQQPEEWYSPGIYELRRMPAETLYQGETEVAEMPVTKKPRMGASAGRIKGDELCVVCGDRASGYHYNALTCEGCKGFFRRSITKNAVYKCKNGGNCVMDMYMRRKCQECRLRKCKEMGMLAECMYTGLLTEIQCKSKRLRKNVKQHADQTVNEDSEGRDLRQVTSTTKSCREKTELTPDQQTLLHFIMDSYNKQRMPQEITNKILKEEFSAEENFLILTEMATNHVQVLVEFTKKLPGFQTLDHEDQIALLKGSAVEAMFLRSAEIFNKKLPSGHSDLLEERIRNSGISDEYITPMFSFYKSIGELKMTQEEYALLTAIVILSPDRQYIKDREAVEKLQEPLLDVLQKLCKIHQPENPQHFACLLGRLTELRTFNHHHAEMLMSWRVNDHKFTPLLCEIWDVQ
Retinoic acid receptor RXR-alpha (Homo sapiens), sequence (P19793 whole entry, looked up): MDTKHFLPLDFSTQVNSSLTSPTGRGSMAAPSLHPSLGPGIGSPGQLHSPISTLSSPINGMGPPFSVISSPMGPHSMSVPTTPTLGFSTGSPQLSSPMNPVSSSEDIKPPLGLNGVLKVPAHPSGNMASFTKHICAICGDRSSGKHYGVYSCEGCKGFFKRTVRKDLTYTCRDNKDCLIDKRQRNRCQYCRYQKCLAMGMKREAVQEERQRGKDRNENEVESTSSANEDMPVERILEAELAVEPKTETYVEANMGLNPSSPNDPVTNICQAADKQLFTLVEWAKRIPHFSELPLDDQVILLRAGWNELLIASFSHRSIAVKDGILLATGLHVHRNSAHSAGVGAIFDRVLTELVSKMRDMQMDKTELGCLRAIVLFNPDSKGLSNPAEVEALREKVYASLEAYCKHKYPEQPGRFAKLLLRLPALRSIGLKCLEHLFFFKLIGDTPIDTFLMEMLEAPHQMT
Vitamin D3 receptor (Homo sapiens), sequence (P11473 whole entry, looked up): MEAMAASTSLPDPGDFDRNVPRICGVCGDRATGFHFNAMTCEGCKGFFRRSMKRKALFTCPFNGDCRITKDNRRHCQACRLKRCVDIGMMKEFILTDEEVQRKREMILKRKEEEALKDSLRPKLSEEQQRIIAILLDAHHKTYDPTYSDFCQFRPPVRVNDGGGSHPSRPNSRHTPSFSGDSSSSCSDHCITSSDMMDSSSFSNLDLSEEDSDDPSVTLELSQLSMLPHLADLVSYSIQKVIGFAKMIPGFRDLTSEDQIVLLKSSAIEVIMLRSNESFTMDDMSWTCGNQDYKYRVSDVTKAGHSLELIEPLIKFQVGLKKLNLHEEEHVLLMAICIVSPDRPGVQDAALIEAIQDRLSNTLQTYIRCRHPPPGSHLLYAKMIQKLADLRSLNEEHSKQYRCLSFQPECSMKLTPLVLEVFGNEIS
Peroxisome proliferator-activated receptor delta (Homo sapiens), sequence (Q03181 whole entry, looked up): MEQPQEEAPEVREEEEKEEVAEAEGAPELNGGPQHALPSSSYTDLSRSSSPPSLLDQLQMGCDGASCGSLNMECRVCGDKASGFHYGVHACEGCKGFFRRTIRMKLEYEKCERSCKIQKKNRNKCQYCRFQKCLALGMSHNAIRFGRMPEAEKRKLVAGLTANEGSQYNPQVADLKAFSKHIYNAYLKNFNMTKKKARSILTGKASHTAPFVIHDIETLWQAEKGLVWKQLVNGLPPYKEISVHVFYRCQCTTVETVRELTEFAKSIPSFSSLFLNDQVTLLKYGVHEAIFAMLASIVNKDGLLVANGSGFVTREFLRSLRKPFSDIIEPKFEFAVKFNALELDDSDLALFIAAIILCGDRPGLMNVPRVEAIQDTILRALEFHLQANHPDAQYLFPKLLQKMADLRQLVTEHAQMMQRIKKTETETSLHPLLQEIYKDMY

SMILES	Potency [1]	Potency [2]	Potency [3]	Potency [4]	Potency [5]	Potency [6]	Potency [7]	Potency [8]	Potency [9]	Potency [10]	Potency [11]	Potency [12]	Potency [13]	Potency [14]	Potency [15]	Potency [16]	Potency [17]	Potency [18]	Potency [19]
CCC(C)Nc1c([N+](=O)[O-])cc(C(C)(C)C)cc1[N+](=O)[O-] (configuration not stated)	inactive	inactive	inactive	inactive	inactive	inactive	inactive	inactive	inactive	inactive	inactive	inactive	–	–	–	–	–	–	–
N#Cc1sc2c(=O)c3ccccc3c(=O)c=2sc1C#N	–	–	12.3 µM (active)	–	34.7 µM (active)	34.7 µM (active)	–	11 µM (active)	1.95 µM (active)	2.17 µM (active)	0.389 µM (active)	–	4.9 µM (active)	6.92 µM (active)	–	–	–	–	–
Fc1ccc(C(OCCN2CCN(CCCc3ccccc3)CC2)c2ccc(F)cc2)cc1	16.8 µM (active)	–	26.6 µM (active)	29.8 µM (active)	–	–	–	21.3 µM (active)	23.9 µM (active)	29.8 µM (active)	–	–	–	26.8 µM (active)	–	–	–	–	–
c1ccc2c(c1)cc1ccc3cccc4ccc2c1c34	inactive	–	–	–	inactive	inactive	–	–	inactive	inactive	inactive	–	inactive	inactive	inactive	–	–	–	–
CC(C)N(C(=O)CCl)c1ccccc1	–	–	–	–	–	inactive	–	inactive	inactive	27.3 µM (active) and 30.6 µM (active)	–	inactive	inactive	inactive	–	inactive	–	–	–
O=S1OCC2C(CO1)C1(Cl)C(Cl)=C(Cl)C2(Cl)C1(Cl)Cl (configuration not stated)	24.5 µM (active)	–	54.9 µM (active)	–	38.9 µM (active)	–	–	inactive	55 µM (active)	54.5 µM (active)	38.9 µM (active) and 48.9 µM (active)	–	38.9 µM (active)	55 µM (active)	–	inactive	–	–	–
N#Cc1c2ccccc2cc2ccccc12	–	–	inactive	–	–	inactive	–	–	inactive	inactive	inactive	–	inactive	inactive	inactive	–	–	–	–
C[C@]12C/C(=C/O)C(=O)C[C@@H]1CC[C@@H]1[C@@H]2CC[C@@]2(C)[C@H]1CC[C@]2(C)O	49.4 µM (active)	–	inactive	–	–	inactive	inactive	inactive	inactive	61.7 µM (active)	inactive	inactive	inactive	24.8 µM (active) and 16.9 µM (active)	–	–	–	–	–
CC(C)=CC1C(C(=O)OC(C#N)c2cccc(Oc3ccccc3)c2)C1(C)C (configuration not stated)	–	inactive	inactive	inactive	inactive	inactive	–	–	inactive	inactive	–	inactive	inactive	inactive	–	–	inactive	–	–
[Cl][Hg][c]1ccccc1	0.977 µM (active)	–	2.19 µM (active)	–	1.55 µM (active)	–	–	0.692 µM (active)	3.89 µM (active)	1.09 µM (active)	1.38 µM (active)	–	0.692 µM (active)	11 µM (active)	–	inactive	–	–	–
C=C(C)C(=O)[O][Sn]([CH2]CCC)([CH2]CCC)[CH2]CCC	–	–	1.55 µM (active)	–	0.616 µM (active)	0.977 µM (active)	–	1.95 µM (active)	0.436 µM (active)	1.37 µM (active)	0.977 µM (active)	–	0.49 µM (active)	–	306 nM (active)	inactive	–	–	–
CN(C)C(=S)SSC(=S)N(C)C	76.5 nM (active) and 38.9 nM (active) and 188 nM (active)	–	108 nM (active) and 30.9 nM (active) and 298 nM (active)	–	121 nM (active) and 30.9 nM (active) and 841 nM (active)	–	–	27.2 µM (active) and 24.5 µM (active)	0.674 µM (active)	33.9 µM (active) and 433 nM (active) and 422 nM (active)	5.49 µM (active) and 9.52 µM (active)	–	85.9 nM (active) and 27.5 nM (active) and 188 nM (active)	–	85.1 nM (active) and 344 nM (active) and 266 nM (active)	inactive	–	–	–
O=C(N[C@H]1N=C(c2ccccc2F)c2cccc3c2N(CC3)C1=O)c1cc2ccccc2[nH]1	inactive	inactive	–	inactive	inactive	–	inactive	inactive	inactive	inactive	inactive	–	inactive	–	inactive	inactive	–	inactive	–
BrCC(Br)(Br)Br	–	inactive	inactive	inactive	inactive	inactive	inactive	–	inactive	50.3 µM (active)	–	inactive	–	inactive	–	inactive	–	inactive	inactive
O=C(O)CCCCCCNC1c2ccccc2CCc2ccccc21	inactive	–	inactive	inactive	inactive	inactive	inactive	inactive	inactive	inactive	inactive	10.7 µM (active)	inactive	–	inactive	inactive	inactive	inactive	–
CC(=O)[O][Pb]([c]1ccccc1)([c]1ccccc1)[c]1ccccc1	1.23 µM (active)	–	1.23 µM (active)	–	0.549 µM (active)	1.1 µM (active)	–	0.977 µM (active)	0.871 µM (active)	0.77 µM (active)	15.5 µM (active)	–	–	–	193 nM (active)	–	–	–	–
CCC[CH2][Sn]([CH2]CCC)([CH2]CCC)[CH2]CCC	43.6 µM (active)	–	–	15.5 µM (active)	49 µM (active)	–	–	49 µM (active)	30.9 µM (active)	10.9 µM (active)	–	–	38.9 µM (active)	21.9 µM (active)	–	–	–	0.0871 µM (active)	–
O=C1C2(Cl)C3(Cl)C4(Cl)C(Cl)(Cl)C5(Cl)C3(Cl)C1(Cl)C5(Cl)C24Cl (configuration not stated)	–	inactive	54 µM (active)	–	–	54 µM (active)	54 µM (active)	–	52.6 µM (active)	21.3 µM (active) and 46.5 µM (active)	30.4 µM (active)	–	48.2 µM (active) and 41.8 µM (active)	48.2 µM (active)	–	inactive	–	–	inactive
[F][Sn]([c]1ccccc1)([c]1ccccc1)[c]1ccccc1	–	–	0.977 µM (active)	–	0.977 µM (active)	1.55 µM (active)	–	0.692 µM (active)	7.76 µM (active)	0.864 µM (active)	7.76 µM (active)	–	0.49 µM (active)	5.49 µM (active)	273 nM (active)	inactive	–	–	–
CCOP(=O)(OCC)Oc1nc(Cl)c(Cl)cc1Cl	38.7 µM (active)	–	–	12.2 µM (active)	–	–	–	–	inactive	inactive	inactive	–	–	inactive	48300 nM (active)	inactive	–	–	–
O=C1C(Cl)=C(Cl)C(=O)C(Cl)=C1Cl	15.5 µM (active)	inactive	13.8 µM (active)	–	inactive and 19.5 µM (active)	inactive	–	–	38.9 µM (active)	15.3 µM (active)	inactive	–	12.3 µM (active) and 13.8 µM (active)	–	12.1 µM (active) and 30.6 µM (active)	inactive	inactive	–	–
